Compounds with a hit are over-represented: about 4.1% of the library has one in this group of screens.
tim23-1 inh = growth inhibitors of tim23-1 mutant yeast, primary screen, luminescence, uHTS | S. cerevisiae tim23-1 growth, BacTiter-Glo luminescence, 24 h | inhibition, % at 20 µM | 330,000 tested, 1.3% active;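 active = growth inhibition of the mutant yeast at or above 50%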;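 also: temperature-sensitive mutant grown at 25 °C; plate controls were DMSO-treated mutant yeast for no effect and medium wells lacking yeast for full effect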
TIM10 inh = growth inhibitors of isogenic TIM10 control yeast, primary screen, counter-screen for tim10-1 yeast inhibitor project, luminescence, uHTS; S. cerevisiae TIM10 strain growth, BacTiter-Glo luminescence, 24 h; inhibition, % at 10 µM; 330,000 tested, 1.4% active; AID 463195, 2010;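 active = inhibition of 40% or more at the single tested concentration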;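 also: wild-type TIM10 isogenic control strain grown at permissive 25 °C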
tim10-1 inh = growth inhibitors of tim10-1 mutant yeast, primary screen, luminescence, uHTS. S. cerevisiae tim10-1 ts strain growth, BacTiter-Glo, 24 h. inhibition, % at 20 µM. 330,000 tested, 2.2% active;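 active = inhibition of at least 40%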;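 also: mutant grown at 25 °C; 0% = DMSO wells with yeast and 100% = wells holding no yeast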
NALP1 inh = NALP1 inflammasome inhibitors in reconstituted yeast, colorimetric, S. cerevisiae, triplicate retest | S. cerevisiae NALP1/ASC/caspase-1 growth, X-gal OD620, 72 h | inhibition, % at 10 µM | 280,000 tested, 0.61% active | AID 2071, 2009; in the data active = inhibition mostly above about 24%, no sharp cut-off; inactive = mostly below about 32%
NALP3 yeast inh = NALP3 inflammasome inhibitors in reconstituted yeast, primary screen, luminescence, uHTS; AID 2825, 2010; inhibition, % at 10 µM; Yeast reconstituted NLRP3/ASC/caspase-1, beta-gal luminescence, 24 h; 330,000 tested, 0.39% active;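 active = inhibition of 50% or more; inactive = inhibition below 50%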;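 also: plate controls were induced DMSO wells for no effect and uninduced yeast grown without galactose for full effect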
NALP3 confirm = NALP3 inhibitors retested in yeast, confirmation, luminescence, single concentration; shares compounds with NALP3 yeast inh; inhibition, % at 10 µM; 1,300 tested, 81% active; yeast expressing human NALP3; in the data active = inhibition above about 48%
Casp1-ASC yeast = CASP1-PYCARD signaling inhibition in yeast, confirmatory test, counterassay for NLRP3 inhibitor program, one-dose; shares compounds with NALP3 yeast inh; yeast expressing Caspase-1-ASC, luminescence counter screen; inhibition, % at 10 µM; 1,000 tested, 66% active; AID 488784, 2010
NALP3 retest = NALP3 inhibitors in yeast, repeat test, confirmation, luminescence, single concentration, retest | AID 488794, 2010 | yeast expressing human NALP3, luminescence read-out | 1,000 tested, 53% active | shares compounds with NALP3 yeast inh | inhibition, % at 10 µM
tim10-1 conf = growth inhibitors of tim10-1 mutant yeast, confirmation, single concentration, luminescence, S. cerevisiae; S. cerevisiae tim10-1 ts strain growth, BacTiter-Glo, 24 h; AID 463213, 2010; shares compounds with tim10-1 inh; inhibition, % at 20 µM; 7,400 tested, 56% active;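 active = inhibition of yeast growth at or above a set limit in either of two repeat tests at 20 µM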;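 also: tim10-1 mutant grown at permissive 25 °C to find synthetic lethal compounds; 0% = DMSO yeast wells and 100% = medium wells without yeast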
tim10 confirm = growth inhibitors of wild-type TIM10 yeast, confirmation, counter-screen for tim10-1 synthetic lethality project, single concentration, luminescence, S. cerevisiae | 4,600 tested, 63% active | shares compounds with TIM10 inh | S. cerevisiae tim10 strain growth, BacTiter-Glo luminescence, 24 h | inhibition, % at 10 µM;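 active = inhibition of yeast growth at or above a set limit in either of two replicates at 10 µM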;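 also: this counterscreen used the strain with wild-type TIM10; 0% = yeast with DMSO and 100% = medium wells lacking yeast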
tim23-1 conf = tim23-1 mutant yeast growth inhibitors, confirmation, luminescence, single concentration | shares compounds with tim23-1 inh | S. cerevisiae tim23-1 growth, BacTiter-Glo luminescence, 24 h | inhibition, % at 20 µM | 4,400 tested, 83% active | AID 463218, 2010;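 active = inhibition above about 39% in either of two replicate wells at 20 µM, limit read from the data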;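 also: temperature-sensitive tim23-1 mutant grown at 25 °C; 0% = DMSO wells with yeast and 100% = medium wells without yeast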
An asterisk follows results filed as active; . = no result shown; + = active, no number; ! = not confirmed by another sample. Rule as the data show it, unless noted: active = inhibition above about 50%; inactive = the rest.

SMILES | tim23-1 inh | TIM10 inh | tim10-1 inh | NALP1 inh | NALP3 yeast inh | NALP3 confirm | Casp1-ASC yeast | NALP3 retest | tim10 confirm | tim23-1 conf | others
O=C(N/N=C/c1ccccc1O)C1(O)c2ccccc2-c2ccccc21 | 3.5 | 15.7 | 24.0 | -4.4 | 16.5 | . | . | . | . | .
CCCCCCCCn1c2c(c(=N)c3ccccc31)CCC2 | 66.0* | 25.5 | 60.4* | 6.5 | 58.3* | 72.8* | 21.9 | 61.9* | . | 62.5* | tim10-1 conf=51.2*
CCN1/C(=C/C=C/c2oc3ccc4ccccc4c3[n+]2CC)Oc2ccc3ccccc3c21 | 68.9* | 61.7* | 54.4* | 7.9 | 59.3* | 61.0* | . | . | 68.3* | 64.2* | tim10-1 conf=56.2*
CCc1nnc(NC(=O)c2cc3c(s2)CCCCC3)s1 | -10.4 | -1.6 | 10.6 | . | -5.4 | . | . | . | . | .
Cc1ccc(CNC(=O)C(=O)NCC2OCCN2S(=O)(=O)c2ccc(Cl)cc2)cc1 (stereo not given) | 22.2 | 5.4 | 12.1 | 12.5 | 8.6 | . | . | . | . | .
COC(=O)c1nnn(-c2nonc2N)c1COc1ccc(C=O)cc1OC | 7.7 | -12.4 | 13.8 | 13.4 | 10.6 | . | . | . | . | .
CCCCOc1ccc(-c2csc(N)n2)cc1[N+](=O)[O-] | 53.2* | 42.7* | 22.9 | -16.0 | 57.0* | -13.1 | . | . | -1.6 | 62.7*
COc1ccccc1C(CNC(=O)c1cc(S(=O)(=O)N2CCOCC2)ccc1C)N1CCCC1 (stereo not given) | 8.3 | -1.4 | 5.6 | . | 15.8 | . | . | . | . | .
Cc1ccc(-n2nnnc2SCC(=O)N2CCc3ccccc3C2)cc1 | 54.3* | 40.7* | 45.9* | -5.7 | 70.4* | 75.5* | 76.7* | 73.7* | 33.5* | 41.1* | tim10-1 conf=41.2*
O=C(COC(=O)c1c(F)cccc1F)Nc1ccc(N2CCCCC2)cc1 | 6.4 | 2.2 | 1.5 | . | 19.5 | . | . | . | . | .
COc1ccc(/C=C/C(=O)c2ccc([N+](=O)[O-])o2)cc1OC | 90.1* | 95.7* | 91.0* | . | 50.2* | 53.8* | 80.0* | 57.8* | 98.2* | 97.2* | tim10-1 conf=88.8*
CNC(=S)N/N=C/c1cc(Br)cc(Br)c1O | 58.4* | 35.5 | 24.6 | 54.0* | 63.8* | 34.3 | . | . | . | 53.9*
O=C1c2ccccc2C(Nc2ccc3c(c2)OCCO3)N1Cc1ccccc1 (stereo not given) | 39.2 | 23.1 | 40.0 | 9.2 | 7.1 | . | . | . | . | . | tim10-1 conf=7.1
COc1ccc(C(=O)CC(=O)Nc2ccc([N+](=O)[O-])cc2)cc1 | 63.7* | 35.1 | 13.0 | -8.1 | 67.0* | 74.8* | 77.7* | 82.5* | . | 73.7*
O=C(Nc1cccc2nsnc12)c1cccs1 | 61.1*! | 68.5*! | 15.9 | 8.6 | 69.6*! | 88.9* | 77.5* | 61.4* | 58.4* | 76.0*
C/C(=N/NS(=O)(=O)c1ccccc1)c1ccc(Cl)cc1 | 12.6 | 32.2 | 40.0 | -0.7 | 6.1 | . | . | . | . | . | tim10-1 conf=19.5
O=C1CN(c2ccccc2)C(=S)N1c1ccccc1 | 42.3 | 4.3 | 18.4 | 15.5 | 12.6 | . | . | . | . | .
Cc1cccc(NC(=O)c2cc(-c3ccccn3)nc3ccccc23)c1C | 15.2 | 14.3 | 39.2 | -17.8 | -2.3 | . | . | . | . | .
Cc1cc(C(=O)CCl)c(C)n1CCc1ccccc1 | 65.9* | 36.9 | 35.5 | -48.5 | -115.5 | 24.6 | . | . | . | 15.8
COc1ccccc1C(C[N+](=O)[O-])c1c(N)n(C)c(=O)n(C)c1=O (stereo not given) | 81.6* | 55.1* | 57.5* | + | 76.7* | 51.3* | 74.5* | 48.6 | 64.3* | 84.0* | tim10-1 conf=61.2*
CCCCCCCCCCCCCCCC[n+]1cccc2ccccc21 | 96.3* | 89.2* | 97.6* | 98.5* | 73.0* | 11.6 | . | . | -24.0 | 97.3* | tim10-1 conf=97.9*
O=C(/C=C\Nc1ccccn1)c1ccccc1 | 51.8* | 48.3* | 10.8 | -4.6 | 62.8* | 46.0* | 59.4* | 53.9* | 51.5* | 79.5*
Cc1nn(C)cc1/C=C/C(=O)c1cccs1 | 47.5 | 9.6 | 25.2 | -4.0 | 10.7 | . | . | . | . | .
Cc1ccc(CCNC(=O)c2cc(S(=O)(=O)N3CCCC3)cn2C)cc1 | -10.6 | -14.7 | -15.2 | 2.2 | 2.0 | . | . | . | . | .
CCCCCCCCCn1c2c(c(=N)c3c1CCC3)CCCC2 | 79.9* | 51.0* | 51.5* | 28.9 | 68.0* | 84.6* | 53.9* | 70.2* | 46.2* | 83.2* | tim10-1 conf=55.9*
SMILES | tim23-1 inh | TIM10 inh | tim10-1 inh | NALP1 inh | NALP3 yeast inh | NALP3 confirm | Casp1-ASC yeast | NALP3 retest | tim10 confirm | tim23-1 conf | others
CCOC(=O)c1cnc(-n2nc(C)cc2C)nc1NNc1cc(-c2ccccc2)nc(C)n1 | -14.0 | 1.8 | -5.7 | -8.4 | 11.4 | . | . | . | . | .
CC(=O)N1c2ccc(S(=O)(=O)NCC3CCC(C(=O)NC4CCCCC4C)CC3)cc2CC1C (stereo not given) | 3.6 | 11.3 | 20.9 | -4.0 | 24.1 | . | . | . | . | .
CN1CCN(c2cc(-c3ccccc3)nc3cc(-c4ccc(F)cc4)nn23)CC1 | 55.3* | 33.6 | 10.7 | 4.7 | 52.0* | 63.0* | 67.8* | 65.8* | . | 43.1*
Cc1ccc(S(=O)(=O)N/N=C/c2ccc(C#N)cc2)cc1 | 20.7 | 8.5 | 15.8 | 16.9 | 3.5 | . | . | . | . | .
COc1ccccc1NCC(=O)NC(=O)NC1CCCCC1 | 13.1 | 2.6 | 10.6 | . | 22.1 | . | . | . | . | .
Cn1c(=O)c(C(=O)Nc2ccccn2)c(O)c2ccccc21 | 57.4* | 33.1 | 7.9 | 4.6 | 50.7* | 63.5* | 40.1 | 48.8 | . | 58.5*
COc1ccc(CCNC(=O)CNC(=O)c2ccc(Br)o2)cc1OC | 3.1 | -2.1 | 8.5 | . | 0.6 | . | . | . | . | .
COc1ccc2c(c1O)C(=O)c1ccccc1C2=O | 15.1 | -19.0 | -18.5 | -7.4 | 26.4 | . | . | . | . | .
Cc1nc2ccc(C(C(F)(F)F)(C(F)(F)F)C(F)(F)F)cc2[nH]1 | 59.4* | 34.8 | 30.5 | 40.0* | 94.8* | 89.7* | 88.8* | 80.0* | . | 65.8*

Bioassay records deposited in PubChem BioAssay by Sanford-Burnham Center for Chemical Genomics.
